Source: PubChem
PME-1 inh = PME-1 (human) inhibition | Q9Y570 | recombinant PME-1, FP-Rh probe fluorescence polarization | inhibition, % at 5.9 µM | 320,000 compounds, 0.53% hits;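 active means inhibition above the campaign mean of all compounds plus 3 SD, cut at about 26% in these data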;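 further: competitive labeling of PME-1 active site by serine hydrolase directed probe; 0% = PME-1 with DMSO and 100% = wells lacking PME-1 enzyme; inhibitors block probe labeling so polarization falls and inhibition rises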
Target sequence (Q9Y570 whole entry, looked up): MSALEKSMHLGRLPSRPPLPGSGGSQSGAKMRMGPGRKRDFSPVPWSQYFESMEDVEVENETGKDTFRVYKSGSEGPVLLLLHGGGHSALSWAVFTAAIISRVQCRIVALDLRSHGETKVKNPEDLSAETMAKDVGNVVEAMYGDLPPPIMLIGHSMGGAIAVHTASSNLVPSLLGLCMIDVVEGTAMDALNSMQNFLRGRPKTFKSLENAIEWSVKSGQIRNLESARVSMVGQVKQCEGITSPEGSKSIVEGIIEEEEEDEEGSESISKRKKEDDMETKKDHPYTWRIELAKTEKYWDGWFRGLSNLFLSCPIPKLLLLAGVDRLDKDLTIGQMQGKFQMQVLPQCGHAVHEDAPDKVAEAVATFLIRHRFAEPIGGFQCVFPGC
PREPL inhibitor = inhibitors of human prolyl oligopeptidase-like enzyme PREPL. recombinant PREPL, fluorescence polarization activity-based probe. inhibition, % at 5.96 µM. 320,000 compounds, 0.68% hits. Q4J6C6. AID 2751; in the data active means inhibition above about 43%;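 further: 0% = enzyme with DMSO and 100% = wells lacking enzyme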
Fam108B inh = Fam108B inhibition, counter-screen for RBBP9 inhibitors | recombinant Fam108B, FP-Rh probe fluorescence polarization | inhibition, % at 9.51 µM | 300,000 compounds, 0.33% hits | AID 1947;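 active means inhibition above the screen mean inhibition plus 3 SD, computed separately per campaign, cut at about 18% in these data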;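 further: inhibitors lower polarization as less probe binds the enzyme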
GSTO1 inh = blocks human GSTO1 in RBBP9 counter-screen | 300,000 compounds, 1.1% hits | recombinant GSTO1, activity-based probe fluorescence polarization | AID 1974 | inhibition, % at 5.96 µM;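 active means inhibition above the campaign mean inhibition plus 3 SD, cut at about 35% in these data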;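 further: 0% = GSTO1-1 with DMSO and 100% = wells lacking GSTO1-1 enzyme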
Target sequence (P78417 whole entry, looked up): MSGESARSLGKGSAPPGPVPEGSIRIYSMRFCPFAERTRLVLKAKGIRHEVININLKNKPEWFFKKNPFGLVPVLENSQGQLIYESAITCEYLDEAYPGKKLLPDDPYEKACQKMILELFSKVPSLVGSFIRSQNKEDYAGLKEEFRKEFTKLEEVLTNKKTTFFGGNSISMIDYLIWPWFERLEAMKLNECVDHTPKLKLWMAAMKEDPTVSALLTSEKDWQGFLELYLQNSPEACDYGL
LYPLA2 inh = LYPLA2 (human) inhibition in PME1 counter-screen. 320,000 compounds, 0.38% hits. AID 2177. recombinant LYPLA2, FP-Rh probe fluorescence polarization. O95372. inhibition, % at 5.9 µM;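 active means inhibition above the screen-wide mean plus 3 SD, limit set per campaign, cut at about 26% in these data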;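 further: 0% = LYPLA2 with DMSO and 100% = wells lacking LYPLA2 enzyme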
LYPLA1 inh = counter-screen for PME1 inhibitors: inhibitors of human LYPLA1. inhibition, % at 5.9 µM. AID 2174. 320,000 compounds, 0.16% hits. O75608. recombinant LYPLA1, FP-Rh probe fluorescence polarization;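 active means inhibition above the mean of all tested compounds plus 3 SD, set per campaign, cut at about 14% in these data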;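 further: inhibitors block serine hydrolase probe labeling of LYPLA1 so polarization falls; 0% = enzyme with DMSO and 100% = wells lacking LYPLA1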
GSTO1 confirm = confirmation of human GSTO1 inhibitors; shares compounds with GSTO1 inh; recombinant GSTO1, probe fluorescence polarization; inhibition, % at 5.96 µM; 2,400 compounds, 54% hits;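 active means inhibition above the primary screen's cutoff, its mean inhibition plus 3 SD, cut at about 35% in these data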;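 further: loss of polarization as inhibitors block binding of rhodamine sulfonate ester activity probe; 0% = GSTO1 with DMSO and 100% = wells lacking GSTO1 enzyme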
GSTO1 recomb ABPP = blocks recombinant human glutathione S-transferase omega 1; inhibition, % at 1 µM; AID 463110; recombinant GSTO1, gel ABPP SE-Rh probe fluorescence; shares compounds with GSTO1 inh; 130 compounds, 30% hits;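 active means inhibition of the enzyme GSTO1 above about 75%, limit read from the data; inactive means inhibition below that limit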
Active calls of the source: *; . = no result given. Compounds with a hit are over-represented: about 1.9% of the library has one in this group of screens.

SMILES	PME-1 inh	PREPL inhibitor	Fam108B inh	GSTO1 inh	LYPLA2 inh	LYPLA1 inh	GSTO1 confirm	others
O=C(O)c1ccc2nc(-c3ccccc3)c(-c3ccccc3)nc2c1	-0.7	1.9	0.3	-2.1	9.3	2.0	.
CC(=O)Nc1ccc(S(=O)(=O)N(C)CC(=O)OC(C)C(=O)N(C)C2CCCCC2)cc1 (stereo not given)	-2.8	0.0	2.4	-4.2	1.4	-2.6	.
CCSc1nnc(NC(=O)C2CSC3(C)CCC(=O)N23)s1 (stereo not given)	.	5.5	.	.	.	.	.
O=CN/C=C/c1cc(O)ccc1O	3.3	8.7	-2.1	71.6*	4.7	0.3	7.5
Cc1ccc(CCNC(=O)CSCc2ccc(F)cc2)cc1	0.6	-16.6	2.8	5.4	11.7	-1.8	.
O=C(Nc1ccc(Cl)cc1)Nc1ccc(N2CCOCC2)cc1	11.4	11.0	-0.1	5.8	11.7	2.2	.
CCOC(=O)C1CCN(C2=C(NS(=O)(=O)c3ccc(Br)cc3)C(=O)c3ccccc3C2=O)CC1	18.9	15.2	3.0	44.6*	8.3	0.3	13.6
Cc1ccc(-c2cc(NC(=O)CCl)n(-c3ccccc3)n2)cc1	-4.9	-4.1	-1.5	73.2*	7.5	0.3	86.4*
CCN(CC)c1ccc(C=Nc2ccc(N(C)C)cc2)c(O)c1	-6.5	16.5	-5.2	65.7*	-10.7	-3.4	-4.3
CCN(c1ccccc1)S(=O)(=O)c1cc(NC(=O)C2CC2)ccc1Cl	.	3.8	.	.	.	.	.
O=C(Cc1c(Cl)cccc1Cl)N1CCN(S(=O)(=O)c2cccs2)CC1	4.7	4.9	.	.	-0.8	1.0	.
CC(C)CNC(=O)NC1(C(F)(F)F)Oc2ccccc2O1	1.2	15.6	1.5	50.6*	3.3	3.0	6.8
O=C(CCl)Nc1cc(-c2ccccc2)nn1-c1ccccc1	-0.9	-4.9	-2.5	64.7*	3.1	-2.2	88.6*
O=C1C=CC(=O)N1c1cccc(-c2ccccc2)c1	-11.6	-8.1	-11.3	-0.8	-13.7	-7.2	.
CCOc1ccc(N=Nc2c(=O)[nH]n3c(C)cc(C)nc23)cc1	-12.5	-3.9	-11.7	11.0	-1.6	-0.2	.
Oc1cccc(C=NCc2ccccc2)c1O	2.8	25.1	17.0	88.9*	5.9	-0.8	11.9
Cn1[nH]c(CSc2ccc(Cl)cc2)cc1=O	-4.4	8.8	-0.2	59.4*	2.1	-1.9	14.3
CC[n+]1ccc(C[n+]2ccccc2)c2ccccc21	-1.2	3.6	3.5	49.1*	-2.5	4.1	7.4
O=c1c(O)c(-c2ccc(O)c(O)c2)oc2cc(O)cc(O)c12	14.1	27.1	13.9	56.7*	-18.3	-20.1	65.5*
COc1ccccc1-c1nnc(SCC(=O)Nc2cccnc2Cl)n1C	.	6.3	.	.	.	.	.
Cc1cc(=O)[nH]c(N=N/C(=N/Nc2ccc(O)cc2)c2ccccc2)n1	2.4	2.0	1.9	52.2*	0.1	3.1	8.0
O=S(=O)(c1ccccc1)c1cc(O)ccc1O	-10.0	9.9	-2.5	64.2*	-0.6	-5.0	9.3
Cc1ccc(S(=O)(=O)N2CCN(CC(=O)N/N=C/c3ccc(C)o3)CC2)cc1	-1.8	7.0	0.5	2.1	8.4	0.8	.
O=c1cc(-c2ccc(O)c(O)c2)oc2cc(O)cc(O)c12	-16.7	19.8	7.9	50.1*	-24.9	-18.4	46.8*
O=c1cc(-c2ccc(Cl)cc2)[nH][nH]1	10.4	13.8	-3.0	49.3*	3.6	5.2	9.9
SMILES	PME-1 inh	PREPL inhibitor	Fam108B inh	GSTO1 inh	LYPLA2 inh	LYPLA1 inh	GSTO1 confirm	others
COCCn1cnnc1SCC(=O)Nc1sc2c(c1C#N)CCC2	2.9	5.2	.	.	2.6	-0.7	.
CCOC(=O)C1=C(C)N(c2ccc(C)cc2)C(=O)/C1=C\c1ccc(O)c(OC)c1	0.7	-0.7	4.1	46.1*	6.3	4.0	7.0
Cc1nonc1C(=O)N/N=C/c1ccc([N+](=O)[O-])o1	-7.8	-2.0	1.3	23.6	-1.3	-3.2	.
N/C(=N/OC(=O)c1ccccc1Cl)c1ncc([N+](=O)[O-])s1	7.5	41.4	-0.5	47.0*	-8.8	-10.1	12.1
O=c1[nH]c(Nc2ccc(F)cc2)cc2ccccc12	11.4	31.0	11.0	66.7*	6.5	4.7	43.6*
c1ccc2c(c1)OCCOCCOCCOCCOCCOc1ccccc1OCCOCCOCCO2	-2.3	15.4	5.2	0.8	1.7	2.9	.
Cc1ccccc1-c1nn[nH]n1	1.0	16.5	-4.7	4.2	4.0	3.6	.
Cn1c(=O)c2ccccc2n2c(CCl)nnc12	-5.2	5.0	-3.5	80.1*	-0.5	0.9	86.0*	GSTO1 recomb ABPP=49.0
CC(Sc1nc2ncc(Cl)cc2[nH]1)C(=O)c1c(N)n(C)c(=O)n(C)c1=O (stereo not given)	-1.0	-3.2	0.4	73.8*	0.5	-2.3	5.9
CC(C)C(=O)Nc1ccc(N2CCN(C(=O)c3cccs3)CC2)cc1	-2.9	16.5	7.1	4.6	13.7	-3.0	.
COc1ccc(OC)c(NC(=O)COC(=O)CCCN=C2NS(=O)(=O)c3ccccc32)c1	.	14.7	.	.	.	.	.
CCOC(=O)c1c(NC(=O)c2ccco2)n(C2CCCCC2)c2nc3ccccc3nc12	-2.1	11.2	4.9	61.9*	-4.1	-0.4	85.5*
O=C(CCCc1c[nH]c2ccccc12)NCCc1c[nH]c2ccccc12	0.2	19.0	-0.1	4.0	-7.3	-5.8	.
O=c1cc2oc3cc(O)c(O)cc3c(-c3ccccc3[N+](=O)[O-])c-2cc1O	-3.3	8.7	9.4	49.6*	-1.8	-3.8	40.8*
O=C(CN1CCCC1)Nc1c(C(=O)C2CC2)oc2ccccc12	-7.6	-34.8	4.7	-2.0	7.7	-0.6	.
CC1(C(=O)NC2CCCCC2)CCC(=O)N1Cc1cccnc1 (stereo not given)	0.5	1.8	1.9	51.7*	-0.6	2.0	4.7
COc1ccc(C2NC(=O)c3ccccc3N2)cc1OC (stereo not given)	1.5	3.7	0.7	-1.2	3.4	2.3	.
CCOC(=O)c1c(C)n(C)c2ccc(OC(=O)c3ccc([N+](=O)[O-])cc3)cc12	-2.6	22.2	4.8	7.9	-3.0	-1.7	.
COC(=O)c1nc(N)sc1-c1ccc(OC)cc1	-2.7	-0.9	-1.5	-1.6	-10.3	-2.8	.
O=c1[nH]c(Nc2ccccc2Cl)cc2ccccc12	10.1	19.9	2.2	39.9*	2.8	-0.6	31.5
